# Data published in PubChem BioAssay (NCI).
# The panel holds about 83,000 compounds, 20% with a hit somewhere; the sample as a whole holds those more often.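 In brief: 96-well plates, 48 h treatment, single concentration, percent growth endpoint.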 Unmarked numbers belong to inactive results. The source made the active and inactive calls.
# Tested on: TK-10 renal
# Experiment: NCI-60 one-dose screen, 48 h (100 = growth as untreated, 0 = no growth, -100 = all killed)
# Settings: 10 µM unless noted
# Procedure: Growth inhibition of the TK-10 human tumor cell line is measured as a screen for anti-cancer activity. Cells are grown in 96 well plates and exposed to the test compound for 48 hours. Compounds are tested at a single concentration, which is 10^-5 M for most compounds. The reported endpoint is percent growth (GI% or GIPRCNT), where numbers from 0 - 100% represent growth inhibition, and numbers from -100% - 0 represent cell death. For example, a value of 40 represents 60% growth inhibition. A value of 0 means no net growth occurred over the course of the experiment. A value of -40 indicates 40% of cells at the beginning of the experiment died by the end of the experiment. A value of -100 means all cells are dead at the end of the experiment.
# NCI-60 Human Tumor Cell Lines Screen was performed using the standard one-dose NCI protocol, which is described in more detail at https://dtp.cancer.gov/discovery_development/nci-60/default.htm.
# Compounds with GIPRCNT values below 10 were considered active. Activity score was based on GIPRCNT using the following formula: […]
# Score is 0 for GIPRCNT values of 100 or above, 50 for GIPRCNT values of 0, and 100 for GIPRCNT values of -100.
row,SMILES,growth
1,CC(=O)NCCN,109%
2,CC(C)(C)C(=O)OCOP(=O)(OCOC(=O)C(C)(C)C)C1CC(O)N(O)C1=O (stereo not given),63.6%
3,COc1cc(/C=C/C(=O)/C=C(/C=C/c2ccc(OC(C)=O)c(OC)c2)OB(F)F)ccc1OC(C)=O,80.7%
4,COc1ccc(C2=NN(C(=O)c3cc(-c4ccc(C)cc4)nc4ccccc34)C(c3cc(-c4ccccc4)nn3-c3ccccc3)C2)cc1 (stereo not given),113%
5,Nc1ccc(S(=O)(=O)c2ccc(NO)cc2)cc1,131%
6,COc1ccc(-c2cc(C#N)c(NNC(C)=O)[nH]2)cc1,95.7%
7,COC(=O)[C@H](Cc1cn(C)cn1)NC(=O)[C@H](CC(=O)OCc1ccccc1)NC(=O)Nc1cc(C(F)(F)F)cc(C(F)(F)F)c1,-97.5% [100 µM] (active)
8,CC1(C)C(O)NC(Cl)=C(C#N)C1(C#N)C#N (stereo not given),143%
9,CCn1cnc(C[C@H](NC(=O)[C@@H](NC(=O)Nc2cc(C(F)(F)F)cc(C(F)(F)F)c2)C(C)(C)C)C(=O)OC)c1,-97.6% [100 µM] (active)
10,CCCCCCCCCCCCOC(=N)N(C)C,94%
11,CC(=O)Nc1nc(C)c(C(=O)NN)s1,203%
12,COC(=O)/C=C/c1cc(O)c2oc(-c3ccc(O)c(O)c3)c(C(=O)OC)c2c1,46.7%
13,COc1cc2c(/C=C3\C(=O)Nc4ccc(Br)cc43)c(Cl)n(C)c2cc1C,31.2%
14,CCCCn1c(Cc2ccc(OC)cc2)nc2cc(OC)c(OC)cc2c1=O,67.2%
15,CCOC(=O)c1c(C)oc2ncnc(Nc3ccc(NC(=O)Nc4ccc(CC)cc4)cc3)c12,112%
16,O=Nc1c(-c2c(O)[nH]c3cc(Br)ccc23)[nH]c2ccccc12,-10.5% (active)
17,COc1cc2ncnc(-n3ncc4cc(NC(=O)Nc5ccccc5)ccc43)c2cc1OC,-41.1% (active)
18,COC(=O)Nc1nc2ccc(C(=O)c3ccccc3N(C)C3COC3)cc2[nH]1,59.5%
19,COC(=O)c1ccc(C(=Nc2ccc(N(C)C(=O)CN3CCN(C)CC3)cc2)c2c(O)[nH]c3ccc(C(=O)OC)cc23)cc1,51.7%
20,CCOP1(=O)CC(C)=C(Cl)C(P(=O)(O)O)C1 (stereo not given),117%

row,SMILES,growth
1,Nc1cc(N)c2nc(NCCc3ccc(Cl)c(Cl)c3)cnc2c1,98.6%
2,Oc1ccc(CN(Cc2ccc(C(F)(F)F)cc2)Cc2ccc(O)c3ncccc23)c2cccnc12,14.7%
3,O=C(CN1CCN(c2cccc(Cl)c2)CC1)N1CCN(c2nnc(-c3ccc(Cl)cc3)c(-c3ccc(Cl)cc3)n2)CC1,90.2%
4,CC(=O)Nc1nc(C)c(C(=O)N/N=C/N2CCOCC2)s1,103%
5,OC(c1ccccc1)(c1ccccc1)C(F)(F)F,95.7%
6,CCCCCCC(C(=O)OCC)(C(=O)OCC)C1CCCCCC1,102%
7,c1ccc(Nc2ncc3c(n2)-c2cccn2CC3)cc1,90.8%
8,COc1cc([C@@H]2c3cc4c(cc3[C@H](O)[C@H]3COC[C@@H]23)OCO4)cc(OC)c1OC,94.4%
9,C/C(CCC(=O)O)=N/Nc1ccc([N+](=O)[O-])cc1,88.1%
10,O=C(OCC1CC2(Cl)C(Cl)=C(Cl)C1(Cl)C2(Cl)Cl)C1C(C(=O)OCC2CC3(Cl)C(Cl)=C(Cl)C2(Cl)C3(Cl)Cl)C2(Cl)C(Cl)=C(Cl)C1(Cl)C2(Cl)Cl (stereo not given),105%
11,COC(c1ccccc1)C(Br)C(=O)c1ccccc1 (stereo not given),91.5%
12,C/C=C/C/C=C/[C@H](C)C[C@H](O)[C@@H]1C[C@@H]2O[C@H]2/C=C/[C@@H]2OC(C)(C)O[C@H]2/C=C/C[C@H](C)CC(=O)O1,18.8%
13,CCN(CC)CCCNc1c2ccc(Cl)cc2nc2ccc(OC)cc12,-4.36% (active)
14,CCN(CCO)CCNc1ccc(C)c2sc3cc(OC)ccc3c(=O)c12,79.3%
15,N/C(=N\O)c1ccncc1,95.8%
16,COc1ccc2c(c1)/C(=C1/S/C(=N/c3nnc(C)s3)NC1=O)C(=O)N2Cc1ccc(Br)cc1,35%
17,COCn1c(C(=O)OC)cc2oc(/C=C3/SC(=S)N(N)C3=O)cc21,101%
18,CC1(C)CC(=O)C2=C(C1)Oc1nc(N)c(C#N)c(N)c1C2c1ccc(F)cc1 (stereo not given),72.8%
19,C=CCSc1nnc(COc2ccc3c(C)c(Cc4ccccc4)c(=O)oc3c2C)o1,109%
20,N#CC1=C(N2CCOCC2)NC2c3ccccc3Sc3ccccc3N2C1=N (stereo not given),96.9%
